Whole data set: some 8,300 sequences, median “log2 fold change of degron read counts, EGFP-low vs EGFP+ sorted cells (limma voom), compound-induced degradation” near -1.1, cut for the highest 2% near 3.2. This excerpt belongs to a sample that is enriched for the highest values.
T1: CRBN, Q96SW2
T1 chain: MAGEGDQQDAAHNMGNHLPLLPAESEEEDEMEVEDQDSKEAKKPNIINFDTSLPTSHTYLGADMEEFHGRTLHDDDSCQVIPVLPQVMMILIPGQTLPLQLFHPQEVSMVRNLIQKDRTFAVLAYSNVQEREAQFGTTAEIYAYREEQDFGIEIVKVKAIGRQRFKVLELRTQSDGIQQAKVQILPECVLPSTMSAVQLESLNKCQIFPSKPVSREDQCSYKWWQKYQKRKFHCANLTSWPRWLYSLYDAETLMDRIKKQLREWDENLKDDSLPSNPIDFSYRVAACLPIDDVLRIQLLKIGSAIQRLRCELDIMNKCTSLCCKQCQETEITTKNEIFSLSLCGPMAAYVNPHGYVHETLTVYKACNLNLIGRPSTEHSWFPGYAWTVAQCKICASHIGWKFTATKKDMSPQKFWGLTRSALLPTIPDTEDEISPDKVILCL

B1: 46L_47A_49N_50Q_52G_53F_54R_55C_67L_, Q9UKT9 (peptide)
chain: LACNQCGFRCTQKGNLLRHIKL
B2: 46F_47S_49P_50I_52G_53R_54L_55F_67L_, Q9UKT9 (peptide)
chain: FSCPICGRLFTQKGNLLRHIKL
B3: 46F_47V_49P_50Q_52G_53A_54L_55F_67L_, Q9UKT9 (peptide)
chain: FVCPQCGALFTQKGNLLRHIKL
B4: 46F_47G_49E_50I_52G_53A_54W_55F_67L_, Q9UKT9 (peptide)
chain: FGCEICGAWFTQKGNLLRHIKL
B5: 46F_47L_49P_50Q_52G_53A_54Q_55F_67L_, Q9UKT9 (peptide)
chain: FLCPQCGAQFTQKGNLLRHIKL
B6: 46F_47D_49N_50I_52G_53A_54I_55F_67L_, Q9UKT9 (peptide)
chain: FDCNICGAIFTQKGNLLRHIKL
B7: 46F_47Y_49E_50I_52G_53H_54S_55F_67L_, Q9UKT9 (peptide)
chain: FYCEICGHSFTQKGNLLRHIKL
B8: 46F_47V_49N_50Q_52G_53A_54G_55F_67L_, Q9UKT9 (peptide)
chain: FVCNQCGAGFTQKGNLLRHIKL
B9: 46F_47F_49E_50I_52G_53H_54V_55F_67L_, Q9UKT9 (peptide)
chain: FFCEICGHVFTQKGNLLRHIKL
B10: 46L_47S_49E_50I_52G_53F_54H_55C_67L_, Q9UKT9 (peptide)
chain: LSCEICGFHCTQKGNLLRHIKL
B11: 46L_47A_49E_50I_52G_53F_54H_55C_67L_, Q9UKT9 (peptide)
chain: LACEICGFHCTQKGNLLRHIKL
B12: 46L_47C_49E_50I_52G_53F_54H_55C_67L_, Q9UKT9 (peptide)
chain: LCCEICGFHCTQKGNLLRHIKL
B13: 46L_47W_49E_50I_52G_53F_54H_55C_67L_, Q9UKT9 (peptide)
chain: LWCEICGFHCTQKGNLLRHIKL
B14: 46L_47Y_49E_50I_52G_53F_54H_55C_67L_, Q9UKT9 (peptide)
chain: LYCEICGFHCTQKGNLLRHIKL
B15: 46L_47I_49E_50I_52G_53F_54H_55C_67L_, Q9UKT9 (peptide)
chain: LICEICGFHCTQKGNLLRHIKL
B16: 46F_47H_49N_50Q_52G_53A_54R_55F_67L_, Q9UKT9 (peptide)
chain: FHCNQCGARFTQKGNLLRHIKL
B17: 46F_47V_49N_50Q_52G_53H_54T_55F_67L_, Q9UKT9 (peptide)
chain: FVCNQCGHTFTQKGNLLRHIKL
B18: 46L_47E_49P_50I_52G_53F_54D_55C_67L_, Q9UKT9 (peptide)
chain: LECPICGFDCTQKGNLLRHIKL
B19: 46L_47Y_49N_50Q_52G_53F_54Y_55C_67L_, Q9UKT9 (peptide)
chain: LYCNQCGFYCTQKGNLLRHIKL
B20: 46F_47S_49P_50I_52G_53A_54V_55F_67L_, Q9UKT9 (peptide)
chain: FSCPICGAVFTQKGNLLRHIKL
B21: 46F_47V_49P_50I_52G_53A_54V_55F_67L_, Q9UKT9 (peptide)
chain: FVCPICGAVFTQKGNLLRHIKL
B22: 46F_47E_49P_50I_52G_53A_54V_55F_67L_, Q9UKT9 (peptide)
chain: FECPICGAVFTQKGNLLRHIKL
B23: 46F_47Q_49P_50I_52G_53A_54V_55F_67L_, Q9UKT9 (peptide)
chain: FQCPICGAVFTQKGNLLRHIKL
B24: 46F_47I_49P_50I_52G_53A_54V_55F_67L_, Q9UKT9 (peptide)
chain: FICPICGAVFTQKGNLLRHIKL
B25: 46F_47G_49P_50I_52G_53A_54V_55F_67L_, Q9UKT9 (peptide)
chain: FGCPICGAVFTQKGNLLRHIKL
B26: 46F_47R_49P_50I_52G_53A_54V_55F_67L_, Q9UKT9 (peptide)
chain: FRCPICGAVFTQKGNLLRHIKL
B27: 46F_47T_49P_50I_52G_53A_54V_55F_67L_, Q9UKT9 (peptide)
chain: FTCPICGAVFTQKGNLLRHIKL
B28: 46F_47A_49P_50I_52G_53A_54V_55F_67L_, Q9UKT9 (peptide)
chain: FACPICGAVFTQKGNLLRHIKL

Molecular target: T1, CRBN, Q96SW2
Test: log2 fold change of degron read counts, EGFP-low vs EGFP+ sorted cells (limma voom), compound-induced degradation; higher = more compound-induced degradation of the degron-EGFP fusion; degrons are variants of IKZF1/3 zinc finger 2; compound dose not given here
Conditions: Jurkat, 18 h
[1] = compound: compound 19 (5-tert-butyl-thalidomide)
[2] = compound: compound 22 (5-morpholino-thalidomide)
[3] = compound: compound 33 (diphenyl IMiD analogue)
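Note: pooled lentiviral library of zinc finger degron-EGFP fusions in mCherry-positive Jurkat cells, FACS-sorted after compound exposure, with degron abundance counted by next-generation sequencing.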

Row | Sequence | log2 fold change of degron read counts [1] | log2 fold change of degron read counts [2] | log2 fold change of degron read counts [3] | log2 fold change of degron read counts (compound: thalidomide)
1 | B1 | -0.828 | -1.5 | -1.86 | -1.22
2 | B2 | -0.866 | -1.05 | 1.44 | -0.361
3 | B3 | -2.37 | -1.48 | -0.389 | -0.926
4 | B4 | -0.259 | -1.17 | 0.513 | -0.936
5 | B5 | -2.2 | -2.3 | 0.482 | -0.585
6 | B6 | -1.43 | -1.22 | -0.173 | 0.319
7 | B7 | -2.01 | -3.04 | -1.92 | -2.8
8 | B8 | -2.26 | -1.63 | -0.863 | -1.05
9 | B9 | -1.37 | -1.97 | -2.03 | -1.87
10 | B10 | 0.928 | 0.357 | 0.553 | 0.222
11 | B11 | 1.51 | 0.415 | 0.86 | -0.0575
12 | B12 | 0.332 | -0.174 | 1.51 | 0.845
13 | B13 | 2.73 | 3.48 | 2.33 | 1.12
14 | B14 | 3.13 | 3.42 | 2.8 | 1.66
15 | B15 | -0.287 | 0.622 | 1.12 | 1.6
16 | B16 | -1.49 | -1.78 | -1.81 | -2.18
17 | B17 | -3.49 | -3.28 | -3.04 | -3.41
18 | B18 | -2.52 | -2.45 | -1.18 | -0.86
19 | B19 | -0.857 | -0.989 | -0.803 | -0.772
20 | B20 | 2.16 | 1.75 | 2.72 | 1.48
21 | B21 | -0.253 | 1.32 | 2.04 | 2.17
22 | B22 | 0.283 | -0.0372 | 2.77 | 3.33
23 | B23 | 0.109 | 3.16 | 2.7 | 3.67
24 | B24 | -0.717 | 0.836 | 1.86 | 1.85
25 | B25 | 3.56 | 2.54 | 2.82 | 1.23
26 | B26 | -1.19 | -0.551 | 1.51 | 1.37
27 | B27 | 0.104 | 2.31 | 2.43 | 2.95
28 | B28 | 2.91 | 1.96 | 1.75 | 1.06
